Records with an inconclusive call do not appear. Active and inactive are the calls of the source. The call rests on the fitted dose curve; in most records, active means well fitted inhibition curve with a large enough effect; inconclusive means small, poorly fitted or top-dose-only effect; inactive means flat fitted curve, though single readings scatter.
Biological target: Ferritin light chain (Equus caballus) (UniProt P02791)
Test: Confirmation Assay for Identification of Novel General Anesthetics; further: nearly all actives have a fitted effect of over 40% in size
Conditions: apoferritin 1-aminoanthracene fluorescence displacement
In short: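 Horse apoferritin (10 uM) pre-loaded with 1-AMA (50% saturated, PBS) exposed to compounds 10 min at room temperature; loss of 1-AMA fluorescence (380/535 nm) scaled between free and bound ligand, curves fitted with Hill equation.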
Potency means the concentration at half of the fitted maximal effect.

Ferritin light chain (Equus caballus), sequence (P02791 2-175 limits assumed): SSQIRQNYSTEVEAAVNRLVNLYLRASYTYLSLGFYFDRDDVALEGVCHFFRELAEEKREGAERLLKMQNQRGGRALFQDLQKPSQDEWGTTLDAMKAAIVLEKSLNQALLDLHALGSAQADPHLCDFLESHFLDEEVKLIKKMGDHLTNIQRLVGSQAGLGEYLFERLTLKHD

Potency, active:
O=C(COC(=O)CC1CC2CCC1C2)NC(=O)NCc1ccco1 (stereo not drawn) 22.4 µM
CC1Cc2ccccc2N1C(=O)CSc1ccccc1 (stereo not drawn) 14.1 µM
Fc1ccccc1CSc1nncn1NC/C=C/c1ccccc1 31.6 µM
Cc1ccc(NC(=O)c2ccccc2)cc1OC(=O)c1ccccc1 28.2 µM
O=C(CCc1ccccc1)NC(=S)Nc1ccccc1[N+](=O)[O-] 15.8 µM
O=C(NC1C2CC3CC(C2)CC1C3)c1ccc2c(c1)OCO2 (stereo not drawn) 28.2 µM
Nc1ccc(CSc2ccc(Cl)cc2)cc1 15.8 µM
Cc1ccc(NC(=O)N2CCCCCC2)c(C)c1 15.8 µM
Nc1cc(Cl)ccc1Oc1ccc2ccccc2c1 15.8 µM
CC1(C)CC(=O)c2c(noc2-c2ccccc2)C1 17.8 µM
Cc1ccc(O)c(NC(=O)CCC2CCCCC2)c1 7.94 µM
CC(Nc1ccccc1)c1cccnc1 (stereo not drawn) 15.8 µM
O=C1c2ccsc2SCCN1Cc1ccccc1Cl 14.1 µM
ON1C(c2ccc(Cl)cc2Cl)N(O)[C@H]2CCCC[C@H]21 (stereo partly drawn) 7.94 µM
O=C(Cc1ccccc1)N1CCc2ccccc21 14.1 µM
Nc1nnc(SCC(=O)NC23CC4CC(CC(C4)C2)C3)s1 7.94 µM
CC(C)CCNC(=O)CN1N=C(c2ccc(Cl)cc2)CCC1=O 5.19 µM
Cc1ccc(CN=C2Nc3ccccc3CS2)cc1 14.1 µM
Fc1ccccc1CSc1nc2ccccc2[nH]1 15.8 µM
Oc1ccc(C(=S)N2CCCCCC2)cc1 14.1 µM
Oc1ccc(C(=S)N2CCCCC2)cc1Cl 17.8 µM
Cc1ccccc1OCC(=O)N1CCCc2ccccc21 17.8 µM
Cc1cc(C(=O)OCC(=O)N2C(C)CCCC2C)c(C)o1 (stereo not drawn) 14.1 µM
C=C(C)C(=O)OC1(C(F)(F)F)Oc2cc(C)ccc2NC1=O (stereo not drawn) 15.8 µM
O=C1C(Cl)=C(N2CCOCC2)C(=O)N1c1ccccc1Cl 15.8 µM
O=C(Nc1ccc(Br)cc1)N1CCCCCC1 25.1 µM
CN(C(=O)c1cncc(Br)c1)C1C2CC3CC(C2)CC1C3 (stereo not drawn) 12.6 µM
Cc1ccc(Cn2cccc(NC(=O)NC3CCCCC3)c2=O)cc1 15.8 µM
CC1CCCN(C(=O)COc2ccc(Nc3ccccc3)cc2)C1 (stereo not drawn) 25.1 µM
O=S(=O)(NCCCc1ccccc1)c1ccc(F)c(F)c1 17.8 µM
COc1cc(C(=O)O[C@@H]2CC3CC[C@]2(C)C3(C)C)ccc1O 14.1 µM
O=C(Nc1ccc(Cl)c(Cl)c1)OCc1cncs1 28.2 µM
O=C(CCc1ccccc1)Nc1cc(Cl)ccc1O 6.31 µM
N#Cc1ccccc1NCc1ccccc1 11.2 µM
O=[N+]([O-])c1ccc(CNc2cccc(Cl)c2)s1 15.8 µM
Nc1nnc(COc2cccc(C(F)(F)F)c2)s1 15.8 µM
Cc1cc(C)cc(NC(=O)N2CCCCCCC2)c1 6.31 µM
Cc1cccc(NC(=O)N2CCCCCC2)c1C 8.91 µM
